Most compounds without a hit are left out; they make up all but 13% or so of the library.
Pf growth 48h: Primary qHTS for delayed death inhibitors of the malarial parasite plastid, 48 hour incubation. Potency, µM (top dose mostly 28.7 µM), most hits filed as inhibitors. P. falciparum luciferase growth in erythrocytes, 48 h. hit rate 5.9% among 310,000. AID 504832, 2011
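Parasite viability was followed by luminescence of a genomically integrated firefly luciferase. Cultures held 0.1% parasitemia at 2% hematocrit (final), incubated under 5% CO2 at 37 C.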
HCV inhibitor: qHTS Assay for Inhibitors of Hepatitis C Virus (HCV). Huh7.5.1 HCVcc-Cre infection, luciferase reporter, 44 h. Potency, µM (series often up to 41.8 µM), usual class: inhibitors. hit rate 3.4% among 340,000
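Reporter virus HCVcc-Cre (~0.5 moi) infects cells exposed to compound; seeding density 1,000 cells/well with 4 h settling beforehand. Luminescence, 15 sec read, taken 44 h post-infection following a 15 min RT substrate incubation.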
HCMV inh: qHTS Assay for inhibitors of the human cytomegalovirus (HCMV); activity change, negative = inhibition, % at 57.5 µM; HFF cells, HCMV-luciferase reporter, 72 h; hits give low values; hit rate 4.5% among 410,000; AID 1259415, 2018; in the data active = activity change below about -60%; inconclusive = no clear call, values can overlap the other calls; inactive = above about -39%
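Two-dose cell screen: HFF monolayers treated with compounds and infected with luciferase-expressing HCMV at 1 PFU/cell, 72 h at 37C, then lysed for luciferase measurement.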
Pf growth 96h: Primary qHTS for delayed death inhibitors of the malarial parasite plastid, 96 hour incubation; Potency, µM (series often up to 28.7 µM), most hits filed as inhibitors; hit rate 6.9% among 320,000; P. falciparum luciferase reporter growth, 96 h
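Plates of compound plus infected erythrocytes (2% hematocrit, 0.05% parasitemia final) incubate 96 hours, 37 C, 5% CO2. Detection reagent added; reduced luminescence from the parasites' luciferase reporter flags inhibition.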
Of the large screens only hits and unclear results are named; the others gave an inactive call. Unless noted, calls come from the whole dose curve; as a rule, active = well fitted inhibition curve with a large enough effect; inconclusive = small, poorly fitted or top-dose-only effect, or another doubt; inactive = no such curve, though single readings can be large or run the other way.

CCOC(=O)C1CCCN(S(=O)(=O)c2ccc3c(c2)CC(C)N3C(=O)C2CC2)C1 (configuration not stated)	HCV inhibitor inconclusive, Pf growth 96h 10.4µM
COc1ccc(CCNC(=O)CCn2c(=O)c3ccccc3n(Cc3ccccc3)c2=O)cc1OC	none (no result: Pf growth 48h, HCV inhibitor, Pf growth 96h)
Cc1ccc(-n2c(C)cc(/C=N/NC(=O)c3ccc(CN4CCOCC4)cc3)c2C)cc1	Pf growth 48h inconclusive, HCV inhibitor 10µM, HCMV inh inconclusive, Pf growth 96h inconclusive
CCCCCn1c(=S)[nH]c2ncccc2c1=O	Pf growth 96h 9.28µM
Cc1ccc(CC2C(=O)N(c3ncccn3)C(=O)C2C)cc1 (configuration not stated)	Pf growth 96h 0.83µM (no result: Pf growth 48h)
CC1CCN(c2ccc(NC(=O)C3CCCN3S(=O)(=O)c3ccc(F)cc3)cc2)CC1 (configuration not stated)	Pf growth 48h inconclusive, HCV inhibitor inconclusive, Pf growth 96h 11.7µM
COc1cc(OC)cc(C(=O)N[C@H](C(=O)Nc2ccccc2N2CCOCC2)C(C)C)c1	HCV inhibitor inconclusive, Pf growth 96h 8.3µM (no result: Pf growth 48h)
CCc1ccc(C(=O)c2cn(CC(=O)Nc3ccc4c(c3)OCCO4)c3ccc(CC)cc3c2=O)cc1	none (no result: Pf growth 48h, HCV inhibitor, Pf growth 96h)
CCOC(=O)c1cc(-c2ccccc2)sc1NC(=O)C(C)N1C(=O)NC(C)(c2ccc(Cl)cc2)C1=O (configuration not stated)	HCV inhibitor inconclusive, Pf growth 96h 9.3µM (no result: Pf growth 48h)
O=C(Nc1ccccc1C(F)(F)F)c1ccc(F)c(S(=O)(=O)N2CCc3ccccc3C2)c1	none (no result: Pf growth 48h, HCV inhibitor, Pf growth 96h)
COc1ccc(-n2nnc(-c3nc(-c4cccs4)no3)c2N)cc1OC	none (no result: Pf growth 48h, HCV inhibitor, Pf growth 96h)
COC(=O)CCC(=O)OC1(C)C(=O)C=C2C=C(C3CC3)N(C3CCCCC3)C=C2C1=O (configuration not stated)	Pf growth 48h inconclusive, HCV inhibitor inconclusive, Pf growth 96h inconclusive
COc1ccc(/C=C/C(=O)NC(C)CCc2ccccc2)cc1 (configuration not stated)	HCMV inh -60, Pf growth 96h inconclusive
CSc1ccccc1NC(=O)c1csc(C)c1	Pf growth 96h 10µM
CC(C)C[C@@H]1COc2cc(NCCCN3CCOCC3)ccc2S(=O)(=O)N1	none (no result: Pf growth 48h, HCV inhibitor, Pf growth 96h)
COc1cc2ccccc2ccc1=NO	HCV inhibitor inconclusive, HCMV inh -68 (no result: Pf growth 48h, Pf growth 96h)
CCOc1ccc(-n2c(-c3ccc(Br)cc3)c[n+]3c2CCCCC3)cc1	Pf growth 48h 5.22µM, HCMV inh -98.9, Pf growth 96h inconclusive
CC1CCN(CCNC(=O)C2CCCN(c3ncnc4c3nc3n4CCCCC3)C2)CC1 (configuration not stated)	Pf growth 96h 2.94µM
COc1ccc(N2CCC(CNC(=S)Nc3cc(C)cc(C)c3)C2)cc1 (configuration not stated)	Pf growth 48h 9.3µM, Pf growth 96h inconclusive
Cc1cccc(/C=C2/Sc3ccc(C(=O)N4CCOCC4)cc3NC2=O)c1	Pf growth 48h inconclusive, HCMV inh -75
CN(C)S(=O)(=O)c1cccc(NC(=S)N/N=C/c2cc(Br)ccc2O)c1	Pf growth 48h 2.1µM, HCMV inh -98, Pf growth 96h inconclusive
O=C(CSC(=S)N1CCCC1)c1cc(Br)cc(Br)c1O	Pf growth 48h inconclusive, HCV inhibitor 12.6µM, HCMV inh inconclusive
CCOC(=O)c1cc(-c2ccccc2)sc1NC(=O)C(C)C	Pf growth 48h inconclusive, Pf growth 96h inconclusive
Cc1ccc(NC(=O)CN2C(=O)C(c3ccc(C(C)(C)C)cc3)=NC2(C)C)cc1	none (no result: Pf growth 48h, HCV inhibitor, Pf growth 96h)
Cc1cc(C)cc(Nc2cc(C)nc3ncnn23)c1	none (no result: Pf growth 48h, HCV inhibitor, Pf growth 96h)
O=C(Cn1ncc2c([nH]c3ccccc32)c1=O)Nc1cc(F)ccc1F	none (no result: Pf growth 48h, HCV inhibitor, Pf growth 96h)
Cc1ccc(Cn2c(=N)n(CC(O)COc3ccccc3)c3ccccc32)cc1 (configuration not stated)	HCV inhibitor inconclusive, Pf growth 96h 1.7µM (no result: Pf growth 48h)
Fc1ccc(Cn2c(-c3cccc(Br)c3)nc3ccccc32)cc1	none (no result: Pf growth 48h, HCV inhibitor, Pf growth 96h)
COc1ccccc1Nc1cc(C)nc2c(C)ccc([N+](=O)[O-])c12	HCV inhibitor inconclusive, HCMV inh -67, Pf growth 96h inconclusive
CCN(CC)S(=O)(=O)c1ccc2oc(SCC(=O)Nc3cc(C)on3)nc2c1	Pf growth 48h inconclusive, HCV inhibitor 6.3µM, HCMV inh inconclusive, Pf growth 96h 2.1µM
CC(=O)c1ccc(NC(=O)c2ccc(CN3C(=O)CCn4nc(C)cc43)cc2)cc1	none (no result: Pf growth 48h, HCV inhibitor, Pf growth 96h)
Cn1c(/N=C/c2c(O)ccc3ccccc23)nc2ccccc21	HCMV inh -84.8
Cc1nc2c(C(=O)NCCc3ccccc3)cnn2c(C)c1Cc1c(F)cccc1Cl	none (no result: Pf growth 48h, HCV inhibitor, Pf growth 96h)
Cc1ccc(CNC(=O)c2cnc3c(-c4ccc(F)cc4)c(C)nn3c2C)o1	none (no result: Pf growth 48h, HCV inhibitor, Pf growth 96h)
CCN(Cc1ccccc1)C(=O)C(CC(C)C)NS(=O)(=O)c1ccc2c(c1)CCN2C(C)=O (configuration not stated)	none (no result: Pf growth 48h, HCV inhibitor, Pf growth 96h)
Cc1onc(-c2ccccc2)c1C(=O)Nc1cccc(OC(C)C)c1	Pf growth 96h 13µM
O=[N+]([O-])c1cc(S(=O)(=O)NCc2ccco2)ccc1NN=Cc1ccccn1	none (no result: Pf growth 48h, HCV inhibitor, Pf growth 96h)
O=C(COc1ccccc1Cl)N(Cc1cccc(F)c1)C1CCS(=O)(=O)C1 (configuration not stated)	none (no result: Pf growth 48h, HCV inhibitor, Pf growth 96h)
O=C1NC[C@@H](CCCCN2C[C@H](Cc3ccc(O)cc3)N(Cc3ccccc3)C(=O)C2=O)N(CC2CCCCC2)C1=O	none (no result: Pf growth 48h, HCV inhibitor, Pf growth 96h)
CCCOc1ccc(NC(=O)CC2C(=O)N(c3ccc(Cl)cc3)C(=O)N2CCc2ccncc2)cc1 (configuration not stated)	none (no result: Pf growth 48h, HCV inhibitor, Pf growth 96h)
Cc1cccc(C)c1OCC(=O)Nc1ccccc1N1CCCCC1	Pf growth 48h 11.7µM, HCV inhibitor inconclusive, HCMV inh inconclusive, Pf growth 96h inconclusive
Cc1ccccc1NC(=S)N(CCCN1CCC(C)CC1)Cc1ccco1	Pf growth 96h 13µM
CN(CC1CCCO1)S(=O)(=O)c1ccc(C(=O)Nc2nc3cc4c(cc3s2)OCO4)cc1 (configuration not stated)	Pf growth 48h inconclusive, HCV inhibitor inconclusive, HCMV inh -85.4, Pf growth 96h inconclusive
CCOC(=O)c1cc2c(=O)n3ccccc3nc2n(CC2CCCO2)c1=NC(=O)c1cccc(C)c1 (configuration not stated)	none (no result: Pf growth 48h, HCV inhibitor, Pf growth 96h)
CN1CCN(Cc2ccc(Sc3ccc(Cl)cc3)c([N+](=O)[O-])c2)CC1	Pf growth 48h inconclusive, HCV inhibitor inconclusive, HCMV inh -71.2, Pf growth 96h 0.165µM
Cc1ccc(NC(=O)CN(C)C(=O)COc2c(Cl)cc(Cl)c3ccc(C)nc23)cc1	Pf growth 48h 4.1µM, Pf growth 96h 1.7µM
